Compound activity as filed in PubChem BioAssay.
IDE exosite FP – insulin-degrading enzyme (human) exo-site inhibition; P14735; purified IDE, FL-6b probe fluorescence polarization; hits give low values; hit rate 6.3% among 17,000; z-score at 20 µM; AID 1259349;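 active = z-score of -3 or lower, meaning strong loss of probe binding signal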;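 note: His-tagged human IDE residues 42-1019 made in E. coli with 30 nM FL-6b probe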
The depositor's hits bear a star; ! = not confirmed by another sample. This excerpt belongs to a sample that is enriched for hits.

SMILES | IDE exosite FP
COCC(=O)N1CC2(C1)CN(Cc1cccc(F)c1)[C@H](CO)c1c2c2ccc(OC)cc2n1C | -2.47
C/C=C/c1ccc([C@@H]2[C@H]3CN(S(=O)(=O)c4ccc(OC)cc4)CCCCN3[C@H]2CO)cc1 | 0.0789
CC(C)NC(=O)Nc1ccc2c(c1)C(=O)N([C@H](C)CO)C[C@@H](C)[C@@H](CN(C)C(=O)C1CCCCC1)OCCCC[C@H](C)O2 | 2.19
Cc1cccc(-c2ccc([C@@H]3[C@@H](CO)N4CCCCN(Cc5cncnc5)C[C@@H]34)cc2)c1 | -6.65*
C[C@@H](NC(=O)C[C@@H]1C=C[C@@H](NS(=O)(=O)c2cccc(F)c2)[C@H](CO)O1)c1ccccc1 | 0.617
Cc1ccccc1-c1ccccc1[C@@H]1[C@H](C#N)N(C(=O)c2ccccc2)[C@H]1CO | 2.64
CC(=O)N1CCCCN2[C@@H](CO)[C@@H](c3ccc(-c4ccccc4)cc3)[C@@H]2C1 | -1.84
OC[C@H]1[C@@H](c2ccc(C#Cc3cccnc3)cc2)[C@@H]2CN(Cc3ccccc3F)CCCCN12 | 0.109
CC(C)C#Cc1ccc([C@@H]2[C@@H](CO)N3C(=O)CN(C(=O)c4ccccn4)C[C@@H]23)cc1 | 0.714
Cc1cccc(-c2ccc([C@@H]3[C@H]4CN(Cc5cncnc5)CCCCN4[C@H]3CO)cc2)c1 | -4.66*
Cc1ccccc1S(=O)(=O)N1CCCCN2[C@@H](CO)[C@H](c3ccc(-c4cncnc4)cc3)[C@@H]2C1 | 3.68
N#C[C@@H]1[C@@H](c2ccccc2C2=CCCCC2)[C@H](CO)N1C(=O)C1CCOCC1 | 0.408
COc1cccc(-c2ccc([C@@H]3[C@@H](CO)N4CCCCN(C(=O)NC(C)C)C[C@H]34)cc2)c1 | -6.62*
CC(C)NC(=O)N1CC2(C1)[C@H](c1ccccc1)[C@H](CO)N2Cc1cncnc1 | 0.934
Cn1cnc(S(=O)(=O)N2CCCCN3[C@@H](CO)[C@@H](c4ccc(-c5cccc(F)c5)cc4)[C@@H]3C2)c1 | -4.6*
CCS(=O)(=O)N1CCCCN2[C@H](CO)[C@H](c3ccc(C#Cc4ccccn4)cc3)[C@@H]2C1 | -0.0513
CC(C)CC#Cc1ccc([C@H]2[C@@H](CO)N3C(=O)CN(C(=O)NC(C)C)C[C@@H]23)cc1 | 0.233
O=C(c1ccccc1F)N1CC(=O)N2[C@@H](CO)[C@@H](c3ccc(C#Cc4ccccc4)cc3)[C@@H]2C1 | -1.24
CN(C)C(=O)c1cccc(-c2ccccc2[C@@H]2[C@@H](C#N)N(C(=O)C3CCC3)[C@@H]2CO)c1 | 3.7
N#C[C@@H]1[C@@H](c2ccccc2C2=CCCCC2)[C@@H](CO)N1C(=O)CN1CCOCC1 | -0.507
O=C(c1ccccn1)N1CC(=O)N2[C@H](CO)[C@@H](c3ccc(C#CCc4ccccc4)cc3)[C@H]2C1 | -1.88
CS(=O)(=O)N1CC(=O)N2[C@H](CO)[C@@H](c3ccc(Br)cc3)[C@@H]2C1 | 0.827
Cc1cccc(-c2ccc([C@@H]3[C@@H](CO)N4CCCCN(S(=O)(=O)c5ccccc5C)C[C@@H]34)cc2)c1 | -20.3*
COc1ccc(C#Cc2ccc([C@H]3[C@@H](CO)N4C(=O)CN(C(=O)c5ccccc5)C[C@H]34)cc2)cc1 | 2.19
O=C(Nc1ccccc1F)N1CC(=O)N2[C@H](C1)[C@@H](c1ccc(C#CC3CCCC3)cc1)[C@@H]2CO | 1.85
SMILES | IDE exosite FP
CN(C)CC#Cc1ccc([C@@H]2[C@@H](CO)N3C(=O)CN(C(=O)c4ccc(F)cc4)C[C@@H]23)cc1 | 0.554
O=C1CCC(=O)N[C@H](c2ccc(F)cc2)C/C=C\C[C@@H](c2ccc(F)cc2)N1 | -0.809
Cc1ccccc1-c1ccc([C@H]2[C@@H](CO)N3CCCCN(C(=O)Nc4ccccc4)C[C@H]23)cc1 | -8.78*
COc1ccc(-c2ccc([C@H]3[C@H]4CN(C(=O)C5CCCC5)CC(=O)N4[C@H]3CO)cc2)cc1 | -1.1
COc1ccccc1NC(=O)N1CC(=O)N2[C@H](CO)[C@@H](c3ccc(C#Cc4ccc(F)cc4)cc3)[C@@H]2C1 | 1.49
O=C(c1cccnc1)N1CC(=O)N2[C@H](C1)[C@H](c1ccc(C#CCC3CCCC3)cc1)[C@@H]2CO | 0.868
CO[C@@H]1CN(C)C(=O)c2cc(NC(=O)CC(F)(F)F)ccc2OC[C@@H](C)N(CC2CC2)C[C@@H]1C | -0.201
Cc1ccc(OC(=O)N(C)C[C@@H]2OCc3ccccc3-c3ccccc3C(=O)N([C@@H](C)CO)C[C@H]2C)cc1 | 0.345
CCC(=O)N1CC(=O)N2[C@H](C1)[C@@H](c1ccc(C#CCc3ccccc3)cc1)[C@@H]2CO | -2.54
O=C(Cc1ccccn1)N1CC2(C1)[C@H](c1ccccc1)[C@H](CO)N2C(=O)c1ccncc1 | -4.47*
O=S(=O)(c1cccs1)N1CCCCN2[C@H](CO)[C@H](c3ccc(-c4ccccc4)cc3)[C@@H]2C1 | 3.12
O=C(CN1CCOCC1)N1CCCCN2[C@H](CO)[C@H](c3ccc(/C=C/c4ccccc4)cc3)[C@@H]2C1 | -9.28*
OC[C@@H]1[C@H](c2ccc(C#CC3(O)CCCC3)cc2)[C@@H]2CN(Cc3cccnc3)CCCCN12 | 5.06
CCCC#Cc1ccc([C@@H]2[C@H]3CN(C(=O)c4ccccn4)CC(=O)N3[C@H]2CO)cc1 | 2.66
O=C(C1CCOCC1)N1C[C@@H]2N[C@H](C1)C2c1ccc(/C=C/c2ccccc2)cc1 (stereo not given in full) | -7.59*!
CCCC#Cc1ccc([C@@H]2[C@@H](CO)N3CCCCN(S(=O)(=O)CC)C[C@@H]23)cc1 | -2.08
O=C(Nc1cc(F)ccc1F)N1CC(=O)N2[C@@H](CO)[C@H](c3ccc(-c4cccnc4)cc3)[C@@H]2C1 | 1.57
O=C(NC[C@@H]1N[C@@H](CO)[C@@H]1c1ccc(-c2ccccc2F)cc1)c1ccccn1 | -4.54*
COCC(=O)N1CC(=O)N2[C@H](CO)[C@H](c3ccc(C#CC4CCCCC4)cc3)[C@@H]2C1 | 1.82
COc1ccccc1CN1C[C@@H]2N[C@H](C1)C2c1ccc(-c2cccc(C#N)c2)cc1 (stereo not given in full) | -3.98*!
O=C(Nc1ccc(F)cc1)N1CCCCN2[C@H](C1)[C@H](c1ccc(C#Cc3ccccc3)cc1)[C@@H]2CO | 2.48
O=C(c1ccc(F)cc1)N1C[C@@H]2N[C@H](C1)C2c1ccc(-c2cncnc2)cc1 (stereo not given in full) | 3.28
CC(=O)N1[C@H](CO)[C@H](c2ccc(C#CC3CCCCC3)cc2)[C@H]1CNCC(C)C | 2.94
O=C(C1CCOCC1)N1CC(=O)N2[C@H](CO)[C@@H](c3ccc(/C=C/c4ccccc4)cc3)[C@H]2C1 | -2.07
O=C(CN1CCOCC1)N1CCCCN2[C@H](C1)[C@@H](c1ccc(-c3ccccc3F)cc1)[C@@H]2CO | -1.45
SMILES | IDE exosite FP
Cc1cccc(S(=O)(=O)N2CCCCN3[C@@H](CO)[C@@H](c4ccc(C#C[C@@H](C)O)cc4)[C@@H]3C2)c1 | 1.17
O=C1C[C@@H](c2ccccc2)C(=O)N[C@H](c2ccc3c(c2)OCO3)C/C=C\C[C@@H](c2ccc(F)cc2)N1 | 1.35
CO[C@@H]1CC[C@@H]2CCOc3c(C#N)cccc3C(=O)N(C)C[C@H](c3ccccc3)CC(=O)N(C)C[C@H]1O2 | -1.26
O=C1CN(Cc2ccc(F)cc2)C[C@H]2[C@@H](c3ccc(-c4ccccc4F)cc3)[C@H](CO)N12 | -1.2
COc1cccc(-c2ccc([C@H]3[C@H]4CN(C(=O)c5ccc(F)cc5)CCCCN4[C@H]3CO)cc2)c1 | 1.38
CCCNC(=O)N(C)C[C@@H]1Oc2cc(C#C[C@@H](C)O)ccc2S(=O)(=O)N([C@@H](C)CO)C[C@H]1C | -0.0982
CCC(=O)N1CC(=O)N2[C@@H](CO)[C@H](c3ccc(C#CCc4ccccc4)cc3)[C@@H]2C1 | -3.78*
CC(=O)N1[C@H](CO)[C@H](c2ccccc2)[C@H]1CN(CC(C)C)C(=O)c1ccccn1 | -0.43
